# From the supplement of paper PMC11417369
# ± gives the standard deviation of the averaged measurements. Over roughly 25,000 sequences, “ln(normalized median fluorescence intensity)” has its median near 8.9; the highest 2% begin near 10. The full list was thinned out, with the highest values kept by preference.
# Test system: PfAP2-LT AP2 domain (GST-tagged)
# Assay: gcPBM binding intensity (ln(normalized median fluorescence intensity)); higher = stronger DNA binding
# How it was run: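 The highest Masliner-normalised natural-log median intensity across replicate spots of either probe orientation is reported as binding intensity. GST-tagged P. falciparum DNA-binding domains expressed in E. coli were applied for 1 h to an Agilent 4 × 180k array of primer-extended double-stranded 36-bp intergenic genomic probes plus negative controls, and bound protein was detected with Alexa488 anti-GST antibody and scanned at 488 nm.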
row,Sequence,gcPBM binding intensity (ln)
1,ATACAAAAGGGGAATACACACACATATATATATATA [CACACA_site8694],10.12 ± 0.021
2,TAAACACCCATATAAACACACATACATACATACATA [CACACA_site5383],9.53 ± 0.4
3,CAAAGACACAAACACACACACACATACATACATACA [CACACA_site453],10.3 ± 0.42
4,TTTAAAAAAAGCAGTACATGCAAAATAATAACAAGC [TGCATGCA_site392],9.2 ± 0.48
5,ATTCTATTATAATACACACCCAAATATTAAAAAGAT [CACACA_site2960],8.99 ± 0.4
6,TAATTTTTCCAACTTTGTACAGATATATTAATAAAA [XGTACX_site7856],8.13 ± 0.35
7,TACACAAATATATACATACACACATATATACGCATA [CACACA_site394],9.27 ± 0.3
8,GATATGATTAACTTATGTTATTCTTGATGATTACGT [CACACA_negctrl_site354],8.86 ± 0.38
9,AATGTATATAATATTAATATGTAAATATATAATCAA [CACACA_negctrl_site1683],8.72 ± 0.39
10,AAAAAAAAAATATATATATATATATATATATATATA [GTGCAC_negctrl_site467],10.1 ± 0.2
11,GATATAAACGTATATGTACATATATATATATATATA [GTGCAC_negctrl_site186],10.1 ± 0.38
12,AAAAAATACAAACACACACACACACCCATATATATA [CACACA_site3560],10.21 ± 0.057
13,AAAAAAAAAAAAAAAACACACATACACGCACGCACA [CACACA_site7569],9.35 ± 0.23
14,ACAAAAGGGGAATACACACACATATATATATATATA [CACACA_site2215],10.33 ± 0.071
15,ATAAAAAAAAGACACACACACATATATATATATATA [CACACA_site3073],10.2 ± 0.18
16,CCTCCCATTTTTACACGTACACATTTAAAATAGACT [XGTACX_site5640],8.95 ± 0.21
17,TTATAAATTCAATGTACTACACAAAATGAATTTAAT [XGTACX_site6683],8.53 ± 0.35
18,AGAAAAGGACATATATGTACTTATCAATATAGAAAC [XGTACX_site1042],9.04 ± 0.48
19,AAAAAAGCAATATGATGTACATTTACTTTGTGAAAG [XGTACX_site4450],8.73 ± 0.46
20,AAATAATTCAAAAAAACACACAAATTACAAAATAAA [CACACA_site269],8.92 ± 0.55
21,TAGTATAATATGAACACACACACACCCACAAAAAAA [CACACA_site2009],10 ± 0.29
22,ATGAGTGCACAAATATATATATATATATATATATAT [CACACA_negctrl_site404],10.2 ± 0.26
23,CAACATATGCATATGTGTACATATTTTATTTTCAAC [XGTACX_site2237],8.82 ± 0.42
24,AACCTATCTATAGGAACAATATATATATATATAATT [CACACA_negctrl_site1707],8.98 ± 0.33
25,CCCCATATAATGAACACACACACTCCTCATAATTAA [CACACA_site628],10.33 ± 0.099

row,Sequence,gcPBM binding intensity (ln)
1,AAAATTTATAAAAGCACACAAAATAAAAAAAAATGA [CACACA_site1491],8.88 ± 0.46
2,AATACATATAATACAACACACAAGTAATATAAACCT [CACACA_site3597],9.34 ± 0.29
3,ATAGACAGCGCACAAACACACAAACACCCACCCACA [CACACA_site8043],9.99 ± 0.31
4,TACACCCACCAACACACACACACACTAATAAAAAAA [CACACA_site8060],10.1 ± 0.44
5,AGTATTATATATATATGTACATAATATACATATATA [XGTACX_site8514],8.73 ± 0.36
6,AAACATAAGAGACACACACACATATATAAATAAATA [CACACA_site7674],9.79 ± 0.38
7,TTTTTTTTTGTTAGTTGTACGTTAAATGAATTTACT [XGTACX_site7675],8.67 ± 0.57
8,ATGAAAAAAAAAAAAAAAAAAAAAAAAAAAAAAATA [CACACA_negctrl_site1083],8.37 ± 0.55
9,AAAAAAAAGAAAAACACACACATATATATATATAAT [CACACA_site4707],9.53 ± 0.42
10,CGCACTAAAAAACACACACACACACCCATATATATA [CACACA_site4152],10.2 ± 0.29
11,TCTCATAGTAAACACACACACACACCCACATATATA [CACACA_site5034],9.97 ± 0.071
12,ATAAAATGAACAAACACACACACATATATTTATATA [CACACA_site7181],9.84 ± 0.16
13,TATAAGTGCCGTTATACACACGTTATATAAATATTA [CACACA_site4401],8.81 ± 0.4
14,ACAATAAACATATATACACACACAAAAAAAAAAACA [CACACA_site8033],9.64 ± 0.33
15,CATTTTGTAAGATATGCACACATGGATCATATTTTA [CACACA_site423],8.95 ± 0.34
16,TTTGTGCCTATAAATTAACACACAGAAATATATAGA [CACACA_site8175],9.06 ± 0.28
17,TACTGATCTTTCTAGGTGCGCTGCTACCATTATCGT [GTGCAC_site9538],8.99 ± 0.49
18,TATAAAAAGCATAACACACACATGTCAATATATATA [CACACA_site1111],9.31 ± 0.35
19,AAACATATATTAAGCACACACAAACAAAAAAACAAA [CACACA_site2549],9.59 ± 0.61
20,CCATAAAAAGGATACACACACACACGCACATATATA [CACACA_site6550],9.92 ± 0.11
21,AATAATATCTGAAAATGTACATTTTATTATAAACAT [XGTACX_site8441],8.86 ± 0.45
22,AAATGCGCCATGTGTACACATATATATATATATATA [CACACA_site4649],10.1 ± 0.18
23,AAAAAAAAAAAAAACACACACACAATAGTATATAAA [CACACA_site957],9.55 ± 0.43
24,ATGTTACACCGACACACACACATAAAAAAACAAAAA [CACACA_site5750],9.61 ± 0.42
25,GTATATTGTACCATCACACATGTAAAACATAGATGT [CACACA_site5359],8.94 ± 0.43

row,Sequence,gcPBM binding intensity (ln)
1,ACTATATTTCTATAATGTACAAAAATAAATCATATG [XGTACX_site3337],8.64 ± 0.39
2,GTTTGGTGGTGTTTTGGTACGTACGGGGGGGTATGT [XGTACX_site1983],10.9 ± 0.18
3,AAGCATACATCAAGCACACACACACCCACAGAGACA [CACACA_site4362],9.91 ± 0.22
4,AAAAAAAAAAAAAACACACACATATATATATATATA [CACACA_site1891],10.1 ± 0.37
5,TGTATATATTTGTGCACACCAAAGTTTGATTTTATT [CACACA_site1860],9.3 ± 0.42
6,ATAAGAAAAGGACACACACACAAAAAAAAAAAAAAA [CACACA_site7351],9.48 ± 0.51
7,AAATTTTCACTTCAAAAACACACGTATTTTTTTCCT [CACACA_site3813],8.8 ± 0.47
8,AAAAAAAAAAAAAACACACACACACCCACATATACA [CACACA_site2663],10.2 ± 0.16
9,AAAAAAAAAAAAAAAACACACATACATACATACATA [CACACA_site6125],9.26 ± 0.41
10,CAAAAAAACAAACACACACACACACCCATATATATA [CACACA_site3653],10.25 ± 0.085
11,GTAATACCCAAACACACACACATACCCATATATATA [CACACA_site5510],10.1 ± 0.29
12,AGCCTCGGGGTCATATATATATATATATATATATAT [CACACA_negctrl_site512],10.35 ± 0.05
13,GCACAAATATATATATATATATATATATATATATAT [GTGCAC_negctrl_site661],10.2 ± 0.12
14,AATGTGCAAACAAACTGTACTTTTTTTTTTTTTTTT [XGTACX_site928],8.86 ± 0.26
15,CCCACAAAGGAATATACACACATATATATATATATA [CACACA_site4091],9.95 ± 0.18
16,AGATATAAGAAAAGCACACACACACCCAAAAAAAAA [CACACA_site2826],10.2 ± 0.18
17,TAAACATACATATACACACACACACCCACACCCACA [CACACA_site492],10.3 ± 0.18
18,CTAAAATACGGACACACACACACATATATATATATA [CACACA_site6138],10.3 ± 0.11
19,CACAAATATACAAATACACACAAATATACAAATACA [CACACA_site2385],9.42 ± 0.44
20,CACACGCACGAACACACACACATATAAATATAAATA [CACACA_site6299],9.71 ± 0.44
21,TAAAAAAAAACATGTGCACACGTTTTATCTACATAA [CACACA_site2336],10.1 ± 0.32
22,GAATAATCCAAACACACACACACACCCGAATAAATA [CACACA_site482],10.3 ± 0.45
23,GGGAGGATATTACACAGTACCCAGGAAATCTACGGA [XGTACX_site4874],8.81 ± 0.5
24,AGTACAGACATAGACACACACACACCCATAAAAAAA [CACACA_site1515],9.99 ± 0.45
25,TACAAAATGGGGAACACACACATATATATATATATA [CACACA_site3844],10.2 ± 0.05

row,Sequence,gcPBM binding intensity (ln)
1,TACTATAACAGACATACACACAAAAAAAAAAAAAAA [CACACA_site538],9.03 ± 0.47
2,ATATATTACAATATATGTACTTAATTTGCTTAAATA [XGTACX_site7912],8.6 ± 0.52
3,CAGGCACTAATAAACACACACATATAAATATAAATA [CACACA_site6320],9.38 ± 0.59
4,AGGATACACAGACACACACACATATATATATATATA [CACACA_site907],10.47 ± 0.064
5,TAATGAAGATATATAACACACAAAAGTTATAAATAT [CACACA_site6678],8.97 ± 0.43
6,TATAACACACAATGATGTACATTACATTATTTTTTA [XGTACX_site2076],8.79 ± 0.45
7,AAGGATATAACATACACACACACACGGATATAAATA [CACACA_site7867],10.2 ± 0.37
8,AAAAAAAAAAAAAACACACACACACCCATACACATA [CACACA_site2860],10.19 ± 0.078
9,TTATTTATAAATATTAATTTTTTTTTTTTTTTTTTT [XGTACX_negctrl_site105],8.01 ± 0.5
10,TTTAAACAAGGATCCACACACCCCAAAAAAAAAAGA [CACACA_site680],9.26 ± 0.4
11,AAGAACAGAACGTACACACACATATTTATATTTATA [CACACA_site7594],9.55 ± 0.3
12,TATATACAAAATGCCTGTACATATATATTTATTTAT [XGTACX_site761],8.85 ± 0.35
13,CATACATACAAACACACACACACACCCATATATATA [CACACA_site2918],10.1 ± 0.31
14,ACATATTATATATGTGTGCACATATATATATATTTA [GTGCAC_site9591],9.7 ± 0.33
15,TACATACACAGACACACACACATATAAATATAAATA [CACACA_site7641],9.78 ± 0.28
16,TCTAACATATAATATTCACACACATATATATATTAT [CACACA_site8236],9.21 ± 0.43
17,CATATACACGAACACACACACACACGCACAAAAAAA [CACACA_site6376],10.1 ± 0.24
18,ATGGATAATAAGTTTACACACAAAAAAAAAGAAAAA [CACACA_site861],9.02 ± 0.57
19,TTAATAACAAAATAAACACACATATATAAATCCACA [CACACA_site1590],9.09 ± 0.38
20,TATAAATATACACCCACACACATATATATATATATA [CACACA_site3745],9.94 ± 0.16
21,TGTGAATATATCTTTAAAAAGGATAAATAATAATTT [CACACA_negctrl_site507],8.47 ± 0.52
22,TATACATACACATACACACATACACCCATACACATA [CACACA_site1746],9.69 ± 0.33
23,ATATATATATATAACACACGCAAAAAAATTAAATAA [CACACA_site1400],9.16 ± 0.38
